Test results: PubChem BioAssay (NCATS)
Results filed as inconclusive are left out. Unmarked numbers belong to inactive results. Calls of active or inactive are those of the source. The call rests on the fitted dose curve; in most records, active means well fitted curve in the direction sought with a large enough effect; inconclusive means small, poorly fitted or top-dose-only effect, or another doubt; inactive means no such curve, though single readings can be large; an effect the other way counts as inactive or inconclusive.

assay: qHTS for differential inhibitors of proliferation of Plasmodium falciparum line 3D7 (AID 1876);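 on activity, negative = inhibition: parasite growth measured after three days of culture; 0% = vehicle wells and -100% = reference inhibitor wells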; conditions: P. falciparum 3D7 proliferation inhibition; series mostly up to 28.7 µM; activity, negative = inhibition: at the top concentration
Potency means the concentration at half of the fitted maximal effect.

Row | Structure (SMILES) | activity, negative = inhibition | Potency
1 | COc1ccccc1N1CCN(CCN2C(=O)CC3(CCCC3)CC2=O)CC1 | -8.54% | 
2 | O=[N+]([O-])c1ccc(-c2nc(-c3ccc(F)cc3)c(-c3ccncc3)[nH]2)cc1 |  | 3.55 µM (active)
3 | C[N+](C)(C)CCO | 8.37% | 
4 | CC(C)N(CCC(=O)c1ccc2ccccc2c1)Cc1ccccc1 | -0.58% | 
5 | NC(N)=NCCCCN=C(N)N | -2.36% | 
6 | C[C@]12CCC(=O)C=C1CC[C@@H]1[C@@H]2[C@@H](O)C[C@@]2(C)[C@H]1CC[C@]2(O)C(=O)COC(=O)CCC(=O)O | -12% | 
7 | CN(C)c1cc2c(Nc3ccc4c(cnn4Cc4ccccc4)c3)ncnc2cn1 |  | 3.55 µM (active)
8 | O=C1NC(c2cccc([N+](=O)[O-])c2)=CCN1c1ccccc1O | 4.65% | 

assay: qHTS for differential inhibitors of proliferation of Plasmodium falciparum line D10 (AID 1877); conditions: series mostly up to 28.7 µM; activity change, negative = inhibition: at the top concentration;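 further: parasites grown with compound for 72 h before DNA staining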;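 on activity change, negative = inhibition: plate controls were vehicle wells for no effect and reference inhibitor wells for full effect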

Row | Structure (SMILES) | activity change, negative = inhibition | Potency
9 | COc1ccccc1N1CCN(CCN2C(=O)CC3(CCCC3)CC2=O)CC1 | -7.17% | 
10 | O=[N+]([O-])c1ccc(-c2nc(-c3ccc(F)cc3)c(-c3ccncc3)[nH]2)cc1 |  | 5.01 µM (active)
11 | C[N+](C)(C)CCO | 3.59% | 
12 | CC(C)N(CCC(=O)c1ccc2ccccc2c1)Cc1ccccc1 | -13.8% | 
13 | NC(N)=NCCCCN=C(N)N | -14.1% | 
14 | C[C@]12CCC(=O)C=C1CC[C@@H]1[C@@H]2[C@@H](O)C[C@@]2(C)[C@H]1CC[C@]2(O)C(=O)COC(=O)CCC(=O)O | -8.17% | 
15 | Brc1ccc([C@H]2CN3CCSC3=N2)cc1 | -18.8% | 
16 | CN(C)c1cc2c(Nc3ccc4c(cnn4Cc4ccccc4)c3)ncnc2cn1 |  | 10 µM (active)
17 | O=C1NC(c2cccc([N+](=O)[O-])c2)=CCN1c1ccccc1O | -10.6% | 

assay: qHTS for differential inhibitors of proliferation of Plasmodium falciparum line Dd2 (AID 1882); conditions: Potency: Plasmodium falciparum Dd2 proliferation inhibition; series mostly up to 28.7 µM; activity change, negative = inhibition: at the top concentration; further: nearly all actives have a fitted effect of over 65% in size;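 on activity change, negative = inhibition: plate controls were DMSO vehicle for no effect and 0.29 µM artemisinin for full effect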
Summary of the method: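 Dd2-infected erythrocytes (0.3% parasitemia, 2.5% hematocrit final) incubated with compound 72 h at 37 C, 5% CO2; lysed with saponin/Triton buffer containing SYBR Green I, incubated overnight in the dark, then read by fluorescence (485/535 nm). Normalized to 0.29 uM artemisinin and DMSO.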

Row | Structure (SMILES) | activity change, negative = inhibition | Potency
18 | COc1ccccc1N1CCN(CCN2C(=O)CC3(CCCC3)CC2=O)CC1 | -4.19% | 
19 | O=[N+]([O-])c1ccc(-c2nc(-c3ccc(F)cc3)c(-c3ccncc3)[nH]2)cc1 |  | 6.31 µM (active)
20 | C[N+](C)(C)CCO | 1.23% | 
21 | CC(C)N(CCC(=O)c1ccc2ccccc2c1)Cc1ccccc1 | -28.6% | 
22 | NC(N)=NCCCCN=C(N)N | 0.149% | 
23 | Cn1cnc2c(NCc3ccccc3)nc(NCCO)nc21 | -15.1% | 
24 | C[C@]12CCC(=O)C=C1CC[C@@H]1[C@@H]2[C@@H](O)C[C@@]2(C)[C@H]1CC[C@]2(O)C(=O)COC(=O)CCC(=O)O | -15.2% | 
25 | COc1cccc2c1[C@@H]1CN(CCCCn3c(=O)[nH]c4c(sc5ncc(-c6ccccc6)nc54)c3=O)C[C@@H]1CO2 | 8.09% | 
26 | CN(C)c1cc2c(Nc3ccc4c(cnn4Cc4ccccc4)c3)ncnc2cn1 |  | 11.2 µM (active)
27 | O=C1NC(c2cccc([N+](=O)[O-])c2)=CCN1c1ccccc1O | -25.3% | 
